HCMV antiviral: qHTS Assay for inhibitors of the human cytomegalovirus (HCMV); HFF cells, HCMV-luciferase reporter, 72 h; hits give low values; activity change, negative = inhibition, % at 57.5 µM; 4.5% of 410,000 active; AID 1259415, 2018; in the data active = activity change below about -60%; inconclusive = no clear call, values can overlap the other calls; inactive = above about -39%; note: % is set by controls: 0 for no effect and ±100 for the full control effect
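Two compound doses tested in HFFs infected with HCMV-luciferase, MOI 1 PFU/cell, 72 h at 37C. Lysate luminescence read with OneGlo; data normalized against buffer-only and 10uM Salinomycin inhibitor controls.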
FMDV antiviral: High Throughput Screening for Foot and Mouth Disease Virus Antivirals. FMDV antiviral cell-based qHTS. Potency, µM (highest dose often 57.9 µM), inactives show top-dose activity change, negative = inhibition, usual class: inhibitors. 1.2% of 410,000 active. AID 1159524, 2015; calls by dose curve; tested in HEK293T cells; note: read-out not given here; potency is the fitted concentration of half-maximal effect; % is set by controls: 0 for no effect and ±100 for the full control effect; nearly all actives have a fitted effect of over 45% in size
Marburg entry inh: qHTS for inhibitors of binding or entry into cells for Marburg Virus; 1.8% of 300,000 active; Marburg virus pseudotyped entry inhibition, cell reporter; AID 540276, 2011; Potency, µM (series often up to 37.8 µM), inactives show at the top dose activity change, negative = inhibition, actives largely listed as inhibitors; calls by dose curve; tested in HEK293 cells; note: potency is the fitted concentration of half-maximal effect; % is set by controls: 0 for no effect and ±100 for the full control effect
Vaccinia mCherry: qHTS for Stage-Specific Inhibitors of Vaccinia Orthopoxvirus: mCherry Reporter Primary qHTS; AID 720579, 2013; Potency, µM (highest dose often 36.5 µM), without a hit: at the highest dose activity change, negative = inhibition, usual class: inhibitors; Vaccinia virus mCherry reporter infection, fluorescence; 0.63% of 310,000 active; calls by dose curve; tested in A549 cells; note: potency is the fitted concentration of half-maximal effect; % is set by controls: 0 for no effect and ±100 for the full control effect; nearly all actives have a fitted effect of over 35% in size
Vaccinia Venus: qHTS for Stage-Specific Inhibitors of Vaccinia Orthopoxvirus: Venus Reporter Primary qHTS; Potency, µM (series often up to 36.5 µM), for inactives: at the top dose activity change, negative = inhibition, most hits filed as inhibitors; 0.46% of 330,000 active; Vaccinia virus Venus reporter expression, fluorescence; calls by dose curve; tested in A549 cells; note: potency is the fitted concentration of half-maximal effect; % is set by controls: 0 for no effect and ±100 for the full control effect; nearly all actives have a fitted effect of over 30% in size
LASV entry inh: qHTS for Inhibitors of binding or entry into cells for Lassa Virus; 1.2% of 300,000 active; Lassa virus pseudotype entry inhibition, cell reporter; Potency, µM (titrated, usually from 37.9 µM), inactives show at the top dose activity change, negative = inhibition, usual class: inhibitors; calls by dose curve; tested in HEK293 cells; note: potency is the fitted concentration of half-maximal effect; % is set by controls: 0 for no effect and ±100 for the full control effect; nearly all actives have a fitted effect of over 50% in size
G2M arrest HeLa: Cell cycle validation with wells to cells screening paradigm; 60% of 25 active; AID 2441, 2010; HeLa cell cycle G2/M arrest, Hoechst DNA content imaging; Potency, µM, actives largely listed as inhibitors; shares compounds with Marburg entry inh
WI-38 cytotox: High Content Assay for Compounds that inhibit the Assembly of the Perinucleolar Compartment: WI-38 Cytotoxicity; AID 2729, 2010; Potency, µM (top dose mostly 46.1 µM), for the others: at the highest dose activity change, negative = cytotoxicity, hits mostly inhibitors; WI-38 normal lung fibroblasts, ATPLite luminescence ATP viability, 24 h; shares compounds with Marburg entry inh; 120 tested, under 10 active
PNC assembly inh: High Content Assay for Compounds that inhibit the Assembly of the Perinucleolar Compartment: Confirmation of PNC Inhibition; shares compounds with Marburg entry inh; PC3M PTB-GFP, PNC prevalence imaging, 16 h; Potency, µM (series often up to 46.1 µM), for the others: top-dose activity, negative = PNC inhibition, usual class: inhibitors; 50% of 120 active
PC3M casp3-7: High Content Assay for Compounds that inhibit the Assembly of the Perinucleolar Compartment: PC3M Caspase 3/7 Activation. shares compounds with Marburg entry inh. PC3M-GFP caspase 3/7 activation, luminescence, 24 h. activity change, positive = activation, % at 46.1 µM. 120 tested, under 10 active
Starred values were filed as active, the others as inactive; i = inactive; u = inconclusive; x = no result shown; ! = not active in a repeat; [ ] = another dose, or the depositor's remark. Rows were chosen to be rich in hits. Some 6.5% of all compounds tested hit in one or more screens of this group. Unless noted, calls come from the whole dose curve; as a rule, active = well fitted curve in the direction sought with a large enough effect; inconclusive = small, poorly fitted or top-dose-only effect, or another doubt; inactive = no such curve, though single readings can be large; an effect the other way counts as inactive or inconclusive.

SMILES | HCMV antiviral | FMDV antiviral | Marburg entry inh | Vaccinia mCherry | Vaccinia Venus | LASV entry inh | WI-38 cytotox | PNC assembly inh | PC3M casp3-7 | others
C[C@@H](C(=O)NCc1ccccc1)[C@@H]1C[C@@]1(C)[C@@H](NC(=O)OCc1ccccc1)c1ccccc1 | -30 | -5% | -62% | u | -30% | 7.3µM* | x | x | x
Cc1cc(C(=O)COc2ccccc2Cl)c(C)n1-c1ccc2c(c1)OCO2 | 28 | 29% | 16µM* | -1% | 0% | 4.1µM* | -15% | 7.9µM* | -15
CC(C)(C)c1ccccc1NC(=O)CSc1nc(-c2cccs2)cc(C(F)(F)F)n1 | u | u | u | -1% | -5% | 4%[46.1 µM] | x | x | x
COc1cccc(CNC(=O)CN2C(=O)CCn3nc(-c4cn(C)c5ccccc45)cc32)c1OC | 8 | 5% | x | -16% | 10% | 24%[46.1 µM] | x | x | x
Cc1ccc(-c2onc(C)c2C)cc1S(=O)(=O)NCc1ccco1 | -1 | 30% | x | i | -12% | 7%[46.1 µM] | x | x | x
Cc1cc(C)cc(NC(=S)NCCc2ccc(S(N)(=O)=O)cc2)c1 | 50 | -19% | 7%[46.1 µM] | i | -6% | -10% | x | x | x
Cc1c(C#N)c(N)nc2c3c(sc12)NC(=O)CC3c1ccccc1 (stereo unspecified) | 31 | -10% | u | -13% | -8% | 1% | x | x | x
COc1cc(/C=N/NC(=O)c2ccc(CSc3nc4ccccc4[nH]3)cc2)cc(OC)c1OC | 22 | u | u | -1% | -18% | u | 5% | -11% | -16
COc1ccc(CN2CCC(C(=O)NCCc3ccc(OC)c(OC)c3)CC2)c(OC)c1 | -9 | -20% | u | x | 1% | -1% | -27% | u | -8
Cc1cc(C)c(S(=O)(=O)/N=C2/C=C(Sc3ncn[nH]3)C(=O)c3ccccc32)cc1C | -100* | u | 1.6µM* | u | 6.3µM* | 13µM* | -7% | 6.3µM* | -7
CCCc1cc(N2CCN(c3cc(Cl)ccc3C)CC2)n2cnnc2n1 | -17 | u | 29%[46.1 µM] | -15% | -15% | 7%[46.1 µM] | x | x | x
COc1ccccc1NC1=C(N2CCCCC2)C(=O)c2ccccc2C1=O | x | 10µM* | u | u | 10µM* | u | -21% | 11µM* | u
CC1CCc2c(sc(NC(=O)c3cc(-c4cccc(Cl)c4)on3)c2C(N)=O)C1 (stereo unspecified) | 11 | -18% | -19%[46.1 µM] | -6% | -10% | 21%[46.1 µM] | x | x | x
Oc1ccc(-c2nc(-c3ccc(F)cc3)c(-c3ccncc3)[nH]2)cc1 | -9 | u | 5µM* | -6% | -12% | u | x | x | x | G2M arrest HeLa=u
C#CCn1c(S(=O)(=O)Cc2ccc(C)cc2)nc(-c2ccccc2)c1-c1ccccc1 | -95* | -12% | 4.6µM* | -26% | -2% | 3.3µM* | 3% | 7.9µM* | -5
Cc1ccc(NC(=S)NCCc2ccc(S(N)(=O)=O)cc2)cc1C | -39 | -21% | -14% | -9% | -9% | -1% | -5% | 32% | -4
CN(C)c1ccc(N=Nc2ccccc2C(=O)OCC(=O)N(C)C2CCCCC2)cc1 | 34 | 11% | u | i | -20% | u | x | x | x
CNS(=O)(=O)c1cccc(C(=O)OCC(=O)c2cc(C)n(-c3ccc4c(c3)OCO4)c2C)c1 | -13 | 12% | -2% | x | -23% | -3% | x | x | x
COc1cc(OC)c(/C=C2/C(=O)Nc3ccccc32)c(OC)c1 | x | x | 0.89µM* | x | x | u | x | x | x | G2M arrest HeLa=2*
O=C(c1ccccc1C(F)(F)F)N1CC2ON=C(c3c(F)cccc3Cl)C2C1 (stereo unspecified) | -1 | x | x | x | x | x | x | x | x
CCN(CC)S(=O)(=O)c1ccc(C2=NOC3(C2)N(C)c2ccccc2C3(C)C)cc1 (stereo unspecified) | -76* | -27% | 1.8µM* | -17% | 14% | 0.73µM* | 8% | 5µM* | -8
Cc1ccc(Cl)cc1N(CC(=O)N1CCCCCC1)S(C)(=O)=O | 20 | -7% | 7% | -15% | -12% | 9% | 6% | 8% | -6
COc1ccc(CCNC(=O)C2CC2)cc1OC | 8 | x | -2% | i | -12% | 1% | x | x | x
CN(C)CCCN1c2ccccc2Sc2ccc(Cl)cc21 | -66*! | u | 5.6µM* | u | u | 23µM* | x | x | x | G2M arrest HeLa=u
Cc1ccc(Cl)cc1N(CC(=O)N1CCOCC1)S(C)(=O)=O | -8 | 4% | x | x | x | x | x | x | x
SMILES | HCMV antiviral | FMDV antiviral | Marburg entry inh | Vaccinia mCherry | Vaccinia Venus | LASV entry inh | WI-38 cytotox | PNC assembly inh | PC3M casp3-7 | others
CC(=O)c1c(C)cc(C)c(CSc2nc(C)cc(=O)[nH]2)c1C | -36 | x | u | -30% | -4% | -14% | 0% | u | -4
O=C(Nc1cccc(S(=O)(=O)N2CCCC2)c1)c1ccc2c(c1)OCO2 | 18 | -7% | 0% | -10% | -9% | -9% | x | x | x
Cc1cccc(OCc2ccc(-c3nc(C#N)c(N4CCC(C(N)=O)CC4)o3)o2)c1 | -15 | 0% | 5%[46.1 µM] | -14% | -6% | -11%[46.1 µM] | x | x | x
O=c1c2ccccc2nnn1CSc1ccc2ccccc2n1 | -39 | 2% | 13% | -16% | -6% | -1% | 19% | u | -8
CCN(CC)S(=O)(=O)c1ccc(-c2nnco2)cc1 | 24 | -4% | 0% | -17% | -5% | -2% | x | x | x
C[C@]12CC[C@@H]3c4ccc(O)cc4CC[C@H]3[C@@H]1CC[C@@H]2O | -24 | -17% | u | -6% | -19% | u | x | x | x | G2M arrest HeLa=10*
O=C(CCCn1c(=O)c2cccn2c2cccnc21)Nc1ccccc1C(F)(F)F | u | -4% | x | i | -15% | 4%[46.1 µM] | x | x | x
COc1ccc(Cc2nnc(N/N=C/c3ccc(O)cc3)[nH]c2=O)cc1OC | -100* | -25% | u | 1.1µM* | u | u | u | u | -2
C/C(=N/OCO/N=C(\C)c1ccc(F)cc1F)c1ccc(F)cc1F | -34 | -18% | 10% | i | -13% | 22% | x | x | x
